The source made the active and inactive calls.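 The calls were made as follows, unless noted: active = visual image review flags a hit and inhibition of aggregation exceeds 20%; inconclusive = visual hit but inhibition at or below 20%; inactive = no hit on visual image review.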
Key:
[1] = inhibitors of TNFa-induced NFkB p65 translocation, primary screen, imaging, HUVEC, MLSMR starter and 10KST1 sets (AID 438;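 active = inhibition above 20% together with a positive visual image hit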;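 also: compound added about 3h40 before a 20 min TNFalpha stimulation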;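 as to inhibition: signal is the nuclear over cytoplasmic p65 intensity ratio per well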); conditions: HUVEC TNFa-induced p65 nuclear translocation; cell count: measured here: nuclei count (cytotoxicity indicator), at 2.08 µM; inhibition: at 2 µM, stronger effect = higher value, 0% TNFa-plus-vehicle, 100% no-TNFa wells
[2] = inhibitors of mutant huntingtin aggregation, primary screen, imaging, exon1htt(103Q)mCFP cells, high-content imaging (AID 483); conditions: exon1htt(103Q)mCFP cell line, aggregate imaging, at 2 µM; inhibition of aggregation: stronger effect = higher value; nuclei count: measured here: cell count, toxicity;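 also: compound exposure lasted 3 days before fixation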;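 as to nuclei count: percent of the per-plate median nuclei count of sample wells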
[3] = inhibitors of E-selectin induction by TNFa, primary screen, imaging, HUVEC, immunofluorescence, MLSMR starter and 10KST1 sets (AID 487;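 active = visually confirmed hit in the image check and inhibition above 20%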;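 as to inhibition: signal is fraction of cell area covered by stained E-selectin grains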;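 as to nuclei count: 100% = median nuclei count of all wells on the same plate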); conditions: HUVEC TNFalpha-induced E-selectin immunofluorescence imaging, at 2 µM; inhibition: stronger effect = higher value; nuclei count: measured here: cell number, toxicity
[4] = biological target: Voltage-gated potassium channel subunit beta-2 (Rattus norvegicus) (UniProt P62483); test: KvBeta enzyme negative modulators, primary screen, biochemical, NADPH fluorescence (AID 622;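 active = fluorescence slope higher than the sample average by over 3 SD, cut at about -0.22 in these data, passing the limit was not always enough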;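 also: slope of raw intensity against log time taken from 70 to 1610 s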); conditions: recombinant KvBeta, 4-cyanobenzaldehyde reduction, at 10 µM, stronger effect = higher value
[5] = biological target: Voltage-gated potassium channel subunit beta-2 (Rattus norvegicus) (UniProt P62483); test: KvBeta positive modulators, primary screen, biochemical, NADPH fluorescence (AID 623;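 active = NADPH fluorescence slope more negative than the mean of all samples by about 3 SD, 99.7% confidence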;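 also: fluorescence intensity change per second fitted from 20 to 320 s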); conditions: Recombinant KvBeta, NADPH fluorescence decrease slope, 10 min; at 10 µM; stronger effect = lower value
[6] = biological target: Alpha-2C adrenergic receptor (Homo sapiens) (UniProt P18825); test: modulators of alpha2C/GIRK thallium flux, primary screen, cell-based, HEK293 alpha2C/GIRK1/2 (AID 624;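 active = fluorescence slope after compound addition differing from the mean of all screened samples at 99.7% confidence, in either direction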;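 also: slope of fluorescence ratio to pre-addition baseline per second over 15 to 24 s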); conditions: thallium flux BTC fluorescence, at 10 µM, actives lie on both sides
[7] = inhibitors of Sendai virus-induced IRF3 signaling, primary screen, TLR/RLR signaling modifier project, cell-based, Sendai virus stimulus, luciferase, 10K MLSCN set (AID 602276;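 active = inhibition at or above 50% at 10 µM; inactive = inhibition below 50%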;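 also: firefly luciferase from ISG56 promoter only with Renilla not read in this screen; 0% = Sendai virus plus DMSO and 100% = medium plus DMSO without virus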); conditions: HEK293 RL24 IRF3 luciferase reporter, at 10 µM, stronger effect = higher value
[8] = inhibitors of poly I:C-induced TLR3 signaling, primary screen, cell-based, poly I:C stimulus, luciferase, 10K MLSCN set (AID 602277;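 active = inhibition of the reporter signal at or above 50%; inactive = inhibition below 50%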); conditions: HEK293-TLR3 RL24 IRF3 luciferase reporter, at 10 µM, stronger effect = higher value

Chain of Alpha-2C adrenergic receptor (Homo sapiens) (P18825 whole entry, looked up): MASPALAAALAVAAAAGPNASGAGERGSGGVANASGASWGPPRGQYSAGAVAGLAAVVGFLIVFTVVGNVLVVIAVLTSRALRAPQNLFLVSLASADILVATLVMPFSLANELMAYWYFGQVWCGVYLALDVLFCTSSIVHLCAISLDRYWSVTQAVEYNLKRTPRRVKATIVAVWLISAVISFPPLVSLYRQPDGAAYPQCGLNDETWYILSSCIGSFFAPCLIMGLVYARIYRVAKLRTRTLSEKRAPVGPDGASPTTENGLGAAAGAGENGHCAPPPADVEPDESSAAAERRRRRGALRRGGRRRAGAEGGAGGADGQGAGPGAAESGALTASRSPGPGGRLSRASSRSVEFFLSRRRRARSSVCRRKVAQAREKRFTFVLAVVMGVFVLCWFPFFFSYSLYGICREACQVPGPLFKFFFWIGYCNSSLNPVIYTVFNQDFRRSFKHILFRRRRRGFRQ
Chain of Voltage-gated potassium channel subunit beta-2 (Rattus norvegicus) (P62483 whole entry, looked up): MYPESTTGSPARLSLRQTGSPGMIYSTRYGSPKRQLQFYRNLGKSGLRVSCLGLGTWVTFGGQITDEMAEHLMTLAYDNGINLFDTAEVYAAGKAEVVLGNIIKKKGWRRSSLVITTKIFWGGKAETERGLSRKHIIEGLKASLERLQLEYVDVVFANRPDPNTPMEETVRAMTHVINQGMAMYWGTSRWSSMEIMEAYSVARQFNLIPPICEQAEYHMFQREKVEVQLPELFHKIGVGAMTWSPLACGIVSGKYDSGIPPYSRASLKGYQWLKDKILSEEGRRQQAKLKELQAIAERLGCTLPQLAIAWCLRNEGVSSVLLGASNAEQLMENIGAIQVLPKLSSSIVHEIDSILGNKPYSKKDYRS

| Structure (SMILES) | cell count [1] | inhibition [1] | inhibition of aggregation [2] | nuclei count [2] [%] | inhibition [3] | nuclei count [3] [%] | fluorescence slope [4] | NADPH fluorescence slope [5] | slope [6] | inhibition [7] | inhibition [8] |
| --- | --- | --- | --- | --- | --- | --- | --- | --- | --- | --- | --- |
| Cc1ccc(C(=O)Nc2ccc(Cl)cn2)cc1S(=O)(=O)N1CCOCC1 | 568 | -10.1% (inactive) | -0.1% (inactive) | 112 | -12.7% (inactive) | 102 | -0.503 (inactive) | 9.5e-06 (inactive) | 0.00409 (inactive) | -6.64% (inactive) | -36% (inactive) |
| COCCN1Cc2cccc(C(=O)Nc3cccnc3)c2C1=O | 649 | -26.5% (inactive) | -6.7% (inactive) | 100 | -39.6% (inactive) | 100 | -0.503 (inactive) | -0.000182 (inactive) | 0.00506 (inactive) | 6.71% (inactive) | 5.54% (inactive) |
| COCC(=O)N(C)c1nnc(-c2ccccn2)s1 | 433 | 1.4% (inactive) | 16.5% (inactive) | 84.4 | -12.1% (inactive) | 107 | -0.167 (inactive) | -1.3e-05 (inactive) | 0.0059 (inactive) | -7.53% (inactive) | -17.6% (inactive) |
| O=C(CN1C(=O)C2C3C=CC(C3)C2C1=O)NCc1ccc2c(c1)OCO2 (stereo not drawn) | 421 | 7.5% (inactive) | 8.3% (inactive) | 102 | -109% (inactive) | 104 | -0.601 (inactive) | 1.2e-05 (inactive) | 0.00636 (inactive) | -4.21% (inactive) | 6.98% (inactive) |
| COc1cccc(NC(=O)N2CCN(C(=O)C(Cc3ccc(OC)c(OC)c3)NC(C)=O)CC2)c1 (stereo not drawn) | 364 | -0.5% (inactive) | -4% (inactive) | 107 | -47.6% (inactive) | 99.9 | -0.355 (inactive) | -3.6e-05 (inactive) | 0.00701 (inactive) | 12.1% (inactive) | 22.8% (inactive) |
| CCOC(=O)c1oc2ccccc2c1NC(=O)c1cccc(OC)c1OC | 553 | -14.1% (inactive) | -13% (inactive) | 104 | 23.6% (inactive) | 82.8 | -0.616 (inactive) | -1.9e-05 (inactive) | 0.00654 (inactive) | -0.203% (inactive) | -6.33% (inactive) |
| Cn1c(C(=O)OCC(=O)NCC2CCCO2)cc2sccc21 (stereo not drawn) | 497 | -1% (inactive) | -7.3% (inactive) | 108 | -79% (inactive) | 107 | -0.451 (inactive) | 9.3e-06 (inactive) | 0.00457 (inactive) | 13.3% (inactive) | 13.1% (inactive) |
| COC(=O)c1cnc2c(C(F)(F)F)cccc2c1OC | 595 | -8.5% (inactive) | -5% (inactive) | 61.8 | -64.2% (inactive) | 84.8 | -0.605 (inactive) | 6.9e-06 (inactive) | 0.0043 (inactive) | 9.38% (inactive) | 10.1% (inactive) |
| CCOC(=O)C1CCN(Cc2c(O)ccc3ccccc23)CC1 | 596 | -3% (inactive) | 3.7% (inactive) | 109 | -41.8% (inactive) | 124 | -0.5 (inactive) | -7.8e-05 (inactive) | 0.00484 (inactive) | 25.4% (inactive) | 33.8% (inactive) |
| Nc1nc(SCc2ccc(Cl)cc2Cl)n[nH]1 | 352 | -1.7% (inactive) | -21.4% (inactive) | 97.6 | -161% (inactive) | 124 | -0.387 (inactive) | -4.5e-05 (inactive) | 0.00474 (inactive) | -12% (inactive) | -30.1% (inactive) |
| O=S(=O)(c1cccc2nsnc12)N1CCN(c2ncccn2)CC1 | 573 | -15.2% (inactive) | 5.1% (inactive) | 99.7 | -93.3% (inactive) | 120 | -0.408 (inactive) | -4.2e-05 (inactive) | 0.00508 (inactive) | 12.7% (inactive) | 31.3% (inactive) |
| Cc1nc(NC2=NCN(CC3CCCO3)CN2)nc2ccccc12 (stereo not drawn) | 346 | -11.7% (inactive) | 28.4% (active) | 84.3 | 29% (inactive) | 98.5 | -0.548 (inactive) | -8.4e-06 (inactive) | 0.00499 (inactive) | 15.3% (inactive) | 28.6% (inactive) |
| CCOC(=O)c1cc(C(C)(C)C)oc1CN | 667 | -1% (inactive) | 1.2% (inactive) | 98.7 | -1.1% (inactive) | 102 | -0.495 (inactive) | -4.4e-05 (inactive) | 0.00475 (inactive) | 15.2% (inactive) | 21.7% (inactive) |
| CCN(CC)S(=O)(=O)c1ccc2oc(SCc3ccc(F)cc3)nc2c1 | 707 | -9.4% (inactive) | 6.8% (inactive) | 104 | -6.6% (inactive) | 110 | -0.604 (inactive) | -6.8e-05 (inactive) | 0.00777 (inactive) | 1.12% (inactive) | -39.5% (inactive) |
| CCn1nccc1C(=O)Nc1cc(Cl)ccc1Cl | 633 | 8.3% (inactive) | 6.7% (inactive) | 57.3 | 22.2% (inactive) | 106 | -0.385 (inactive) | -5e-05 (inactive) | 0.00378 (inactive) | 1.68% (inactive) | 15.9% (inactive) |
| CS(=O)(=O)N(CC(=O)N1CCc2ccccc2C1)c1ccc2c(c1)OCO2 | 262 | 1.6% (inactive) | 17% (inactive) | 97.2 | 14.1% (inactive) | 77.8 | -0.481 (inactive) | -5.5e-05 (inactive) | 0.00584 (inactive) | 11% (inactive) | 23.8% (inactive) |
| CC(C)OC(=O)c1ccc(OC(=O)c2cccnc2)cc1 | 424 | 3.3% (inactive) | -5.5% (inactive) | 107 | 12.1% (inactive) | 104 | -0.429 (inactive) | -6.3e-05 (inactive) | 0.00544 (inactive) | -2.15% (inactive) | -5.2% (inactive) |
| CC1CCCN(C(=O)C23CCC(C)(C(=O)C2)C3(C)C)C1 (stereo not drawn) | 636 | 0% (inactive) | -8.3% (inactive) | 90.8 | -29.8% (inactive) | 99.7 | -0.593 (inactive) | -1.7e-05 (inactive) | 0.00596 (inactive) | 5.18% (inactive) | 8.32% (inactive) |
| COc1ccc(OC)c(S(=O)(=O)N2CCC(C(=O)NCC3CCCO3)CC2)c1 (stereo not drawn) | 268 | 1.3% (inactive) | 10.7% (inactive) | 100 | -34.4% (inactive) | 115 | -0.352 (inactive) | 2.2e-05 (inactive) | 0.00611 (inactive) | 14.9% (inactive) | 20.2% (inactive) |
| Cc1nc2c(-c3ccccc3)c(C)nn2c(C)c1CCC(=O)O | 586 | 6.1% (inactive) | 8.1% (inactive) | 73 | -61.1% (inactive) | 103 | -0.492 (inactive) | -2.4e-05 (inactive) | 0.00603 (inactive) | 13.6% (inactive) | 20% (inactive) |
| CC(C)(Oc1ccc(Cl)cc1)C(=O)NCc1ccncc1 | 419 | 5.2% (inactive) | -21% (inactive) | 96.4 | -85.3% (inactive) | 113 | -0.297 (inactive) | -5.5e-05 (inactive) | 0.00503 (inactive) | 11.3% (inactive) | 12.2% (inactive) |
| CSc1ccc(S(=O)(=O)Nc2cccc(F)c2)cc1 | 342 | 1% (inactive) | -4.6% (inactive) | 82.9 | -34.7% (inactive) | 96.9 | -0.408 (inactive) | -5.1e-05 (inactive) | 0.00352 (inactive) | 15.7% (inactive) | 26.6% (inactive) |
| COc1ccc(OC)c(NC(=O)CS(=O)(=O)Cc2nc(-c3ccccc3C)oc2C)c1 | 676 | 1.1% (inactive) | -17.4% (inactive) | 97.7 | -17.6% (inactive) | 110 | -0.587 (inactive) | -1.4e-06 (inactive) | 0.00717 (inactive) | 7.59% (inactive) | 31.4% (inactive) |
| CC(C)CCNC(=O)C(C)N(Cc1ccc(F)cc1)C(=O)c1ccc(CN2CCCCC2)o1 (stereo not drawn) | 327 | -11.2% (inactive) | 28.1% (active) | 75.3 | 2.1% (inactive) | 106 | -0.284 (inactive) | -6e-05 (inactive) | 0.00436 (inactive) | 7.35% (inactive) | 14% (inactive) |
| O=C(NCCCCNC(=O)c1cccnc1)c1cccnc1 | 514 | 10.1% (inactive) | 8.2% (inactive) | 99.6 | -31.4% (inactive) | 116 | -0.64 (inactive) | 3.6e-05 (inactive) | 0.00666 (inactive) | 13.9% (inactive) | 26.9% (inactive) |
| COc1cccc(CN2CCN(C(=O)CC(C)C)CC2)c1 | 448 | 2.2% (inactive) | -3.8% (inactive) | 118 | -45.8% (inactive) | 132 | -0.241 (inactive) | 2.2e-06 (inactive) | 0.00544 (inactive) | 10.5% (inactive) | 4.9% (inactive) |
| C=CCSc1nc(N)c(C(=O)Nc2ccccc2C)cc1C(N)=O | 775 | 1.4% (inactive) | 15.6% (inactive) | 96.4 | -142% (inactive) | 124 | -0.46 (inactive) | 1.4e-05 (inactive) | 0.00326 (inactive) | -4.85% (inactive) | 24.2% (inactive) |
| COc1cc(C(=O)Nc2nc(-c3cccs3)cs2)cc(OC)c1OC | 475 | -4.8% (inactive) | -20.4% (inactive) | 98.7 | -18.4% (inactive) | 106 | -0.507 (inactive) | -6.5e-06 (inactive) | 0.00722 (inactive) | -6.01% (inactive) | -12% (inactive) |

Source: PubChem BioAssay
